This is a sample that favours compounds with a hit; in the whole collection about 0.55% have one here.
Tb PFK inh-1 = qHTS Assay to Find Inhibitors of T. brucei phosphofructokinase; ATP-dependent 6-phosphofructokinase (Trypanosoma brucei brucei), O15648; T. brucei PFK, ADP-Glo luminescence; Potency, µM (highest dose often 57.5 µM), inactives show at the top dose activity, negative = inhibition, actives largely listed as inhibitors; 0.17% of 330,000 active; AID 485367, 2010;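 further: 0% = uninhibited 1x PFK enzyme wells and -100% = no-enzyme wells; nearly all actives have a fitted effect of over 60% in size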
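In TEA buffer at pH 8.0 with 5 mM MgCl2, enzyme (1.25 nM) converted F6P (0.5 mM) and ATP (0.1 mM) for 45 min at room temperature. ADP product was read by luciferase luminescence.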
KAT2A inh = qHTS Assay for Inhibitors of GCN5L2; GCN5L2 HAT assay, ThioGlo1 CoA-SH fluorescence; 0.21% of 390,000 active; Histone acetyltransferase KAT2A (Homo sapiens), Q92830; Potency, µM (highest dose often 58.9 µM), inactives show top-dose activity change, negative = inhibition, actives largely listed as inhibitors; further: on the % scale 0 is the no-effect control and ±100 the full control effect
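qHTS, 1536-well. 20nM enzyme, pH 7.5 HEPES/EDTA/Tween-20 buffer; 15 min compound preinc., RT. Start: 75uM H3(1-25), 70uM AcCoA, 50uM ThioGlo1. Read Ex340/Em540 at t=0 (autofluorescence flag) and t=20 min.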
AT treatment = qHTS Assay for Identifying a Potential Treatment of Ataxia-Telangiectasia; AID 485349, 2010; F2112 A-T fibroblasts, KAP-1 phosphorylation AlphaLISA; neocarzinostatin DNA damage 30 min before lysis; Potency, µM (doses to about 57.5 µM), without a hit: at the top dose activation, most hits filed as activators; 0.19% of 320,000 active; further: % of control where 0% means no effect; nearly all actives have a fitted effect of over 45% in size
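ATM-like activity read as KAP-1 phosphorylation via AlphaLISA donor/acceptor antibody pairs after lysis and 6 hr at 25C. Cells were ATM-null patient fibroblasts (F2112, hTERT), dosed 60 min, then exposed to the DSB inducer NCS for 30 min.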
p53 reactivation = qHTS assay for re-activators of p53 using a Luc reporter; H1299 p53-A138V BP100-luciferase reporter, luminescence, 24 h; Potency, µM (top dose mostly 92.2 µM), for the others: top-dose activity change, positive = activation, usual class: activators; 0.063% of 320,000 active; further: % of control where 0% means no effect; nearly all actives have a fitted effect of over 45% in size
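H1299 (p53-null), stable ts p53-A138V + BP100-Luc; 1000 cells/well, Opti-MEM/10% FBS; cpd 4 pt, 1:5; 24 h, 37 deg C, 5% CO2; detection reagent 10 min RT; luminescence.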
S-ASM inh = Inhibitors of Secretory Acid Sphingomyelinase (S-ASM): qHTS; Sphingomyelin phosphodiesterase (Homo sapiens), P17405; placental ASM, HMU-PC fluorogenic substrate, 60 min; Potency, µM (highest dose often 57.5 µM), without a hit: at the highest dose activity change, negative = inhibition, actives largely listed as inhibitors; 0.006% of 340,000 active
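Fluorogenic HMU-PC substrate (9 uM final) is turned over by placental ASM in 60 min at 37 C after a 10 min compound preincubation. Reaction ended by alkaline stop (pH 10), with fluorescence read at 386/447 nm.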
ERG-DNA inh = qHTS for Small Molecule Inhibitors of the ERG Ets/DNA interaction | Transcriptional regulator ERG (Homo sapiens), P11308 | fluorescence polarization, His-ERG Ets domain / labelled DNA | Potency, µM (doses to about 76.9 µM), for the others: at the highest dose FP activity, negative = inhibition, actives largely listed as inhibitors | 0.028% of 370,000 active; active means well fitted inhibition curve with a large enough effect in the polarisation, with a control signal flat; inconclusive means small, poorly fitted or top-dose-only effect, or effect the other way, or a change in a side signal; inactive means no such curve, though single readings can be large or run the other way; the % refers to the polarisation;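 further: polarization taken with two DNA probes labelled with fluorescein and Texas red; % of control where 0% means no effect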
Target sequence (P11308 whole entry, looked up, the tested form may be a part): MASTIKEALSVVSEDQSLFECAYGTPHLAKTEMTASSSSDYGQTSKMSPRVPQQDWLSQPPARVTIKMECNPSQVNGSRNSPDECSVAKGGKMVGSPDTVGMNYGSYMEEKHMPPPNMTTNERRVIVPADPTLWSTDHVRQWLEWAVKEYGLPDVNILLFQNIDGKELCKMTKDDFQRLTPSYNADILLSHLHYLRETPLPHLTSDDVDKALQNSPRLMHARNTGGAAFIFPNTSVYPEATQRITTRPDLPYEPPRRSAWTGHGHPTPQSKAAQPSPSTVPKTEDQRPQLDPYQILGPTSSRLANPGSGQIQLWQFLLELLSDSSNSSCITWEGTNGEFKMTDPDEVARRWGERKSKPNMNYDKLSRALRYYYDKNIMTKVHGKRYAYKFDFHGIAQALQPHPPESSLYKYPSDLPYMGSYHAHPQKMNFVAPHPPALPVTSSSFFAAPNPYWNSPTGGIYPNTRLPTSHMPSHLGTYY
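His-tagged ERG Ets domain (1 uM in the protein solution; 300mM KCl, 50mM Tris-HCl, 1mM EDTA, 1mM DTT, pH 7.5) received compound, then a probe mix of 5 nM fluorescein-DNA and 100nM Texas-615-DNA. Fluorescence polarization was read for both dyes.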
TbPFK ATP = Tb PFK orthogonal confirmatory assay using ATP depletion (Kinase-Glo Plus) as an alternative measure of Tb PFK activity: Hit Validation; AID 504636, 2011; 47% of 1,100 active; Potency, µM (doses to about 57.5 µM), without a hit: at the highest dose inhibition; Tb PFK enzyme, ATP depletion, Kinase-Glo Plus luminescence; shares compounds with Tb PFK inh-1; calls by dose curve; further: nearly all actives have a fitted effect of over 60% in size
Tb PFK inh-2 = Inhibitors of T. brucei phosphofructokinase: Hit Validation | 41% of 1,100 active | shares compounds with Tb PFK inh-1 | AID 504637, 2011 | purified T. brucei PFK, ADP-Glo luminescence, 45 min | Potency, µM (highest dose often 57.5 µM), without a hit: at the highest dose activity change, negative = inhibition, hits mostly inhibitors;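 further: plate controls were full PFK enzyme control for no effect and no enzyme control for full effect; nearly all actives have a fitted effect of over 60% in size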
* hit, by the source's call. Unless noted, the call rests on the fitted dose curve; in most records, active means well fitted curve in the direction sought with a large enough effect; inconclusive means small, poorly fitted or top-dose-only effect, or another doubt; inactive means no such curve, though single readings can be large; an effect the other way counts as inactive or inconclusive. Potency means the concentration at half of the fitted maximal effect.

For Cc1ccc(NC(=O)c2ncn(CCCNCCN3CCOCC3)n2)cc1C the results were S-ASM inh -2% and ERG-DNA inh 11%.
For C#CCNc1ccc([N+](=O)[O-])cc1 the results were Tb PFK inh-1 24µM*, KAT2A inh -8%, AT treatment -6%, p53 reactivation -4%, S-ASM inh -4%, ERG-DNA inh 1%, TbPFK ATP 21µM* and Tb PFK inh-2 27µM*.
For Cc1noc(C)c1COc1ccc(C(=O)NNC(=O)c2ccccc2O)cc1 the results were Tb PFK inh-1 5.4µM*, KAT2A inh 1%, AT treatment -13%, p53 reactivation 1%, S-ASM inh 5%, ERG-DNA inh -9%, TbPFK ATP 7% and Tb PFK inh-2 6%.
CC(C)[C@H](NC(=O)[C@H](CC(=O)O)NC(=O)[C@H](Cc1ccccc1)NC(=O)[C@@H](C)NC(=O)[C@@H](N)Cc1ccc(O)cc1)C(=O)N[C@H](C(=O)NCC(N)=O)C(C)C was read as KAT2A inh 49%.
Screening O=C(O)CCC1NCC2CC1CN1CCCCC21 (configuration not stated) returned KAT2A inh -14%.
Screening O=c1cc(-c2ccc(O)c(O)c2)oc2cc(O)cc(O)c12 returned Tb PFK inh-1 inconclusive, KAT2A inh -4%, AT treatment 6%, p53 reactivation inconclusive, S-ASM inh -9%, ERG-DNA inh -5%, TbPFK ATP -27% and Tb PFK inh-2 inconclusive.
CCN(CC)c1ccc(/C=C2\C(=O)N(c3nnc(C)c(=O)[nH]3)N=C2C)cc1 was read as Tb PFK inh-1 inconclusive, KAT2A inh -17%, AT treatment -23%, p53 reactivation -8%, S-ASM inh -4%, ERG-DNA inh 4%, TbPFK ATP inconclusive and Tb PFK inh-2 13µM*.
O=C(O)CCN1C(=O)c2ccc(NC(=O)CSc3ccc(Cl)cc3)cc2C1=O was read as Tb PFK inh-1 inconclusive, KAT2A inh -9%, AT treatment -3%, S-ASM inh 2%, ERG-DNA inh 4%, TbPFK ATP inconclusive and Tb PFK inh-2 inconclusive.
`C=C(C)C(=O)Nc1cccc(C2=NOC3(C2)C[C@@H](C(N)=O)N(C(=O)/C(C)=C/C)C3)c1` (some centres not stated) gave Tb PFK inh-1 3.4µM*, KAT2A inh -11%, AT treatment -19%, p53 reactivation -3%, S-ASM inh -6%, ERG-DNA inh 11%, TbPFK ATP 0.19µM* and Tb PFK inh-2 0.17µM*.
For COc1cc(-c2cc(=O)c3c(O)c(OC)c(OC)c(O)c3o2)ccc1O the results were Tb PFK inh-1 inconclusive, KAT2A inh -2%, AT treatment -10%, p53 reactivation -3%, S-ASM inh -4%, ERG-DNA inh 10%, TbPFK ATP 6µM* and Tb PFK inh-2 9.5µM*.
Cc1cc(C)nc(/N=C(\N)c2c(O)[nH]c(=O)[nH]c2=O)n1 was read as Tb PFK inh-1 inconclusive, KAT2A inh 1%, AT treatment 9%, p53 reactivation inconclusive, S-ASM inh 1%, ERG-DNA inh -27%, TbPFK ATP inconclusive and Tb PFK inh-2 -16%.
`CNc1cc(CSC)nc(SCc2ccc(Cl)c(Cl)c2)n1` gave Tb PFK inh-1 21µM*, KAT2A inh -1%, AT treatment 5%, p53 reactivation 0%, S-ASM inh -14%, TbPFK ATP 5.4µM* and Tb PFK inh-2 8.5µM*.
CCOc1cc(C=C2C(=O)NC(=O)NC2=O)cc([N+](=O)[O-])c1O was read as Tb PFK inh-1 -6%, KAT2A inh -9%, AT treatment -4% and p53 reactivation -1%.
O=NN1CCCC1c1cccnc1 (configuration not stated) was read as KAT2A inh -16%.
For CC(C)c1cc2c(c(O)c1O)[C@@]1(C(=O)O)CCCC(C)(C)[C@@H]1CC2 the results were KAT2A inh -23%.
`CCOc1cc(/C=C\[N+](=O)[O-])ccc1OCC(=O)Nc1ccccc1C` gave Tb PFK inh-1 inconclusive, KAT2A inh -2%, AT treatment 20%, p53 reactivation -26%, S-ASM inh -2%, ERG-DNA inh 4%, TbPFK ATP -29% and Tb PFK inh-2 inconclusive.
For CCOC(=O)NC(O)C(Cl)(Cl)Cl (configuration not stated) the results were KAT2A inh -5%.
For CCN(CC)CCCCN1c2ccccc2Oc2ccc(Cl)cc21 the results were KAT2A inh 0%.
CC(C)NC(C)C(=O)c1ccc2ccccc2c1 (configuration not stated) was read as Tb PFK inh-1 -5%, KAT2A inh -11%, AT treatment -4%, p53 reactivation 0%, S-ASM inh 1% and ERG-DNA inh -10%.
Screening c1cc(SSc2ccncc2)ccn1 returned Tb PFK inh-1 24µM*, KAT2A inh inconclusive, AT treatment 27%, p53 reactivation 2%, S-ASM inh 3%, ERG-DNA inh 1%, TbPFK ATP 17µM* and Tb PFK inh-2 inconclusive.
